Data published in PubChem BioAssay (NCATS).
“And” between values parts separate entries of the source, which are not always exact repeats. Equal values may be shown once. Inconclusive results are not listed. Where a call stands in place of a potency, no number is given. Some structures have more than one record in an assay (separate samples or runs), and their calls can disagree. The source made the active and inactive calls. Calls come from the whole dose curve; as a rule, active = well fitted inhibition curve with a large enough effect; inconclusive = small, poorly fitted or top-dose-only effect; inactive = flat fitted curve, though single readings scatter.

molecular target: Voltage-gated inwardly rectifying potassium channel KCNH2 (Homo sapiens) (UniProt Q12809); assay: qHTS Assay for Small Molecule Inhibitors of the Human hERG Channel Activity (AID 588834); conditions: U2OS BacMam hERG, FluxOR thallium flux fluorescence; series mostly up to 46.1 µM;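 note: lower thallium flux fluorescence means stronger hERG block; nearly all actives have a fitted effect of over 50% in size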
In short: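 Homogeneous FluxOR thallium flux assay using hERG-expressing U2OS cells (BacMam). Compound treatment about 10 minutes preceded stimulation; reduced fluorescence taken as channel block.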
Potency is the fitted concentration of half-maximal effect.

Chain of Voltage-gated inwardly rectifying potassium channel KCNH2 (Homo sapiens) (Q12809 whole entry, looked up): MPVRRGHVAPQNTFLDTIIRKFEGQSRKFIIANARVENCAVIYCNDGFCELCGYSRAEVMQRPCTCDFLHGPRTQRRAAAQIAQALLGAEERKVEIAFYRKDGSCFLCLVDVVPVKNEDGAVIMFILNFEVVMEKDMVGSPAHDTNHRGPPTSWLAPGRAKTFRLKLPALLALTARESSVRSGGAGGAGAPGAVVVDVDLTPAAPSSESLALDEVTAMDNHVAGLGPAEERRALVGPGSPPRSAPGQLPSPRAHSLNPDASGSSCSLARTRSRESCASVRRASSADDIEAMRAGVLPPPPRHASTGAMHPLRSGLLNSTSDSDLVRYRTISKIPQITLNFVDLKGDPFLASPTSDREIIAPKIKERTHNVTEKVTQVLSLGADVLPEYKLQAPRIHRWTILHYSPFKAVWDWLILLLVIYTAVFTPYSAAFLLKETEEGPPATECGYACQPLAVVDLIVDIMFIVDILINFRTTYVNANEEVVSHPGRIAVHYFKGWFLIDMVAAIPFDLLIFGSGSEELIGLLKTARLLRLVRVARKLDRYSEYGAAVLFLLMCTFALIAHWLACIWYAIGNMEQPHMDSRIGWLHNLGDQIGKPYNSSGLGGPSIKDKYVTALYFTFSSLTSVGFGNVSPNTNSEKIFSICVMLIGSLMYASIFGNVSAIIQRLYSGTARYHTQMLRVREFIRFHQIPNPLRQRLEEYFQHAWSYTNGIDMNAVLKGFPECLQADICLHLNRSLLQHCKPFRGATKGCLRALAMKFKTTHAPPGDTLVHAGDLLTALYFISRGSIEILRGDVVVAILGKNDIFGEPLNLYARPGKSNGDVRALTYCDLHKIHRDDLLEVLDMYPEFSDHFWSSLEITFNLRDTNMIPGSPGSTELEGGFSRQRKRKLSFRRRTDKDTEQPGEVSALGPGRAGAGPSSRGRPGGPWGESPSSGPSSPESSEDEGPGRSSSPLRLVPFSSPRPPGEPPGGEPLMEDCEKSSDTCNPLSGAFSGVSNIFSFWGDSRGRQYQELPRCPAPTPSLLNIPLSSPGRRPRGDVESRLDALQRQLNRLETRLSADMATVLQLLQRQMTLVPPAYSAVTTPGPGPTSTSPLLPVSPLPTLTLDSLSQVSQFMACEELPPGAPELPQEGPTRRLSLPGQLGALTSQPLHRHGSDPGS

| Compound | Potency |
| --- | --- |
| OC1C(O)C(O)C(O)C(O)C1O (configuration not stated) | inactive |
| CCCN(CCC)S(=O)(=O)c1ccc(C(=O)O)cc1 | inactive |
| CCN[C@@H]1C[C@H](N)[C@@H](OC2OC(CN)=CCC2N)[C@H](O)[C@H]1O[C@H]1OC[C@](C)(O)[C@H](NC)[C@H]1O (some centres not stated) | inactive |
| CCCCC(CC)COC(=O)c1ccc(N(C)C)cc1 (configuration not stated) | inactive and 28.2 µM (active) |
| Cc1cccc(C)c1NC(=O)c1ccccc1C(=O)O | inactive |
| COc1ccc(C(Cl)=C(c2ccc(OC)cc2)c2ccc(OC)cc2)cc1 | inactive |
| CCC(C(=O)OCCOCCN(CC)CC)c1ccccc1 (configuration not stated) | inactive |
| Cc1cn([C@H]2C[C@H](F)[C@@H](CO)O2)c(=O)[nH]c1=O | inactive |
| COc1cc([C@H]2Oc3cc([C@H]4Oc5cc(O)cc(O)c5C(=O)[C@@H]4O)ccc3O[C@@H]2CO)ccc1O | inactive |
| CCCN(CCc1cccs1)[C@H]1CCc2c(O)cccc2C1 | 1 µM (active) |
| COc1ccc(C(=O)c2ccccc2)c(O)c1 | 35.5 µM (active) |
| Oc1ccc(Cl)cc1Cc1cc(Cl)ccc1O | 28.2 µM (active) |
| CC(C)(C)CC(C)(C)c1ccc(O)c(-n2nc3ccccc3n2)c1 | inactive |
| NCCNc1cccc2ccccc12 | inactive |
| C/C=C/c1ccc(O)c(OC)c1 | inactive |
| CCCCCCCCOc1ccc(C(=O)c2ccccc2)c(O)c1 | inactive |
| CC(=O)O[C@]1(C(C)=O)CC[C@H]2[C@@H]3C=C(C)C4=CC(=O)CC[C@]4(C)[C@H]3CC[C@@]21C | inactive |
